Shown are actives, neighbours in structure and some others; about 11% of the full set was active somewhere.
HTT aggregate: qHTS Multiplex Assay to Identify Dual Action Probes in a Cell Model of Huntington: Aggregate Formation (GFP). AID 1688, 2009. Potency, µM (highest dose often 46.1 µM), for the others: top-dose activity change, negative = inhibition, hits mostly inhibitors. PC12 HttQ103-GFP aggregates, Acumen cytometry, 40 h. 220,000 tested, 1.1% active; further: potency means the concentration at half of the fitted maximal effect; on the % scale 0 is the no-effect control and ±100 the full control effect; nearly all actives have a fitted effect of over 60% in size
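Compounds (qHTS titration) were added to PC12 cells expressing an ecdysone-driven HTT exon 1 Q103–GFP fusion after induction with 100 nM tebufenozide. Aggregate formation was measured as GFP objects in cell lysates.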
CBFb-RUNX1 inh: qHTS Assay for Compounds Blocking the Interaction Between CBF-beta and RUNX1 for the Treatment of Acute Myeloid Leukemia. AID 1477, 2009. Potency, µM (highest dose often 59.8 µM), inactives show at the top dose activity, negative = inhibition, actives largely listed as inhibitors. AlphaScreen CBFb-His/RUNX1-biotin binding, biochemical. 230,000 tested, under 10 active; further: % of control where 0% means no effect
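CBF-beta (His) and RUNX1 (biotin), 30 nM each; 20 min preassociation; + compound, 15 min; + beads 50 ng each (Ni, streptavidin), 90 min; RT; AlphaScreen read.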
ALDH1A1 inh: qHTS Assay for Inhibitors of Aldehyde Dehydrogenase 1 (ALDH1A1); Potency, µM (series often up to 75.3 µM), without a hit: top-dose activity, negative = inhibition, hits mostly inhibitors; Purified ALDH1A1, NADH fluorescence, propionaldehyde substrate; Aldehyde dehydrogenase 1A1 (Homo sapiens), P00352; 220,000 tested, 7.3% active; active means well fitted inhibition curve with a large enough effect, not every such curve was filed as active; inconclusive means small, poorly fitted or top-dose-only effect, or another doubt; inactive means no such curve, though single readings can be large or run the other way;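 further: potency means the concentration at half of the fitted maximal effect; plate controls were no enzyme wells and a reference inhibitor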
Target sequence (P00352 whole entry, looked up): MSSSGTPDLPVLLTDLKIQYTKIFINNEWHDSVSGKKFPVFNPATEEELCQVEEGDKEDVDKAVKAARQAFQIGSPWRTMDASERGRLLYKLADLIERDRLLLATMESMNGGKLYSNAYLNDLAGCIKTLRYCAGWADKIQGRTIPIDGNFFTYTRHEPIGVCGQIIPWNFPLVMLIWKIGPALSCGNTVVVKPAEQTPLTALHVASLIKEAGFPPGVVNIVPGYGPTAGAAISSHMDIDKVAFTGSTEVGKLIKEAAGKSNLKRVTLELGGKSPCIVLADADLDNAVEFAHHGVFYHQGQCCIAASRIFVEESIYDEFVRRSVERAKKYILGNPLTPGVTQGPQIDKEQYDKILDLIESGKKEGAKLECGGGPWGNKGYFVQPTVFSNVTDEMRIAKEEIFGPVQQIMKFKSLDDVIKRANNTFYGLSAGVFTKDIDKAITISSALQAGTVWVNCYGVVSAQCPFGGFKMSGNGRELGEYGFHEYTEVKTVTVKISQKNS
HPGD inh: qHTS Assay for Inhibitors of HPGD (15-Hydroxyprostaglandin Dehydrogenase); purified HPGD, NADH fluorescence kinetic, PGE2 substrate; Potency, µM, for the others: at the top dose activity change, negative = inhibition, usual class: inhibitors; AID 894, 2007; 15-hydroxyprostaglandin dehydrogenase [NAD(+)] (Homo sapiens), P15428; 150,000 tested, 4.3% active; active means well fitted inhibition curve with a large enough effect, not every such curve was filed as active; inconclusive means small, poorly fitted or top-dose-only effect, or another doubt; inactive means no such curve, though single readings can be large or run the other way; further: potency means the concentration at half of the fitted maximal effect; on the % scale 0 is the no-effect control and ±100 the full control effect
Target sequence (P15428 whole entry, looked up): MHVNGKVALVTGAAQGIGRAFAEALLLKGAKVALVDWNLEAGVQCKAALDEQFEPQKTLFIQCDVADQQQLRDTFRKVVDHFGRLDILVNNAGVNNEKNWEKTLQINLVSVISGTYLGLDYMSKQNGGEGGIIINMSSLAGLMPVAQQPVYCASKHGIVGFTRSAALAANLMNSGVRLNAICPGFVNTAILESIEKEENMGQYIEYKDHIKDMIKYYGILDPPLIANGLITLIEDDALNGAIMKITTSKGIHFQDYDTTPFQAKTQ
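20 nM HPGD preincubated 15 min at room temperature with compound in 50 mM Tris-HCl pH 8, 0.01% Tween 20. Started with 1 mM NAD+ and 30 uM prostaglandin E2; NADH fluorescence (360/450 nm) read 5 times over 30-s intervals, last minus first.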
HTT cytoprotect: qHTS Multiplex Assay to Identify Dual Action Probes in a Cell Model of Huntington: Cytoprotection (ATP). PC12 HTT-Q103 induced, cytoprotection, ATP luminescence, 40 h. Potency, µM (top dose mostly 56.4 µM), inactives show cytoprotection (ATP increase), actives largely listed as activators. 230,000 tested, 0.14% active; further: potency means the concentration at half of the fitted maximal effect; % of control where 0% means no effect; nearly all actives have a fitted effect of over 45% in size
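ATP quantification (ATPlite) reports survival of PC12 cells in which tebufenozide, 100 nM final, switches on Htt exon 1 with 103 glutamines linked to GFP; compounds are titrated.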
PNC assembly inh: High Content Assay for Compounds that inhibit the Assembly of the Perinucleolar Compartment; PC3M PTB-GFP, PNC prevalence imaging, 16 h; active compounds read low; activity change (PNC), negative = inhibition, % at 10 µM; 140,000 tested, 3.1% active; AID 2417, 2010;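 active means readout at or below -70, meaning at least 70% loss of cells showing the perinucleolar compartment, a nuclear body marking cancer cells; inconclusive means readout between -30 and a set limit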;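 further: plate controls were DMSO wells for no effect and camptothecin positive control wells for full effect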
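Read-out is percentage of cells bearing a perinucleolar compartment, from automated 20x imaging of fixed, Hoechst-stained PC3M PTB-GFP cells. Cells were seeded 4 h, then exposed 16 h to compound (23 nl of library stock) in duplicate plates.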
The depositor's hits bear a star; u = inconclusive; x = not tested or not shown; [ ] = another dose, or the depositor's remark. Unless noted, the call rests on the fitted dose curve; in most records, active means well fitted curve in the direction sought with a large enough effect; inconclusive means small, poorly fitted or top-dose-only effect, or another doubt; inactive means no such curve, though single readings can be large; an effect the other way counts as inactive or inconclusive.

SMILES | HTT aggregate | CBFb-RUNX1 inh | ALDH1A1 inh | HPGD inh | HTT cytoprotect | PNC assembly inh
Cc1ccc(S(=O)(=O)N2CCN(C(=O)N(C)C)CC2)cc1C | 4% | 9% | u | 5% | -7% | 18
CC1(C)Cc2[nH]c(=S)c(C#N)cc2CO1 | 8%[9.22 µM] | 3% | 2.2µM* | 25µM* | 2% | u
O=c1c(-c2ccccc2)nc2cnc(N3CCOCC3)nc2n1-c1ccccc1 | x | x | u | u | -38% | x
Cc1cccc(NC(=O)CSc2nc3ccc(N4C(=O)c5ccccc5C4=O)cc3s2)c1C | 2% | 0% | u | -15% | -8% | 2
COc1ccc2c(Cc3c4ccccc4cc4ccccc34)cncc2c1O | x | x | -9%[13.5 µM] | -8% | -2%[10 µM] | x
Cc1ccc(S(=O)(=O)C2C(=O)N(C)C3(C)CC2c2ccccc2O3)cc1C (configuration not stated) | u | 5% | 0% | x | 4µM* | u
COC(=O)CN1C(=O)[C@@H]2[C@H](C1=O)[C@@H]1CC(C(=O)OC)=C[C@@H](C(=O)OC)C3C1=C(C(=O)C31CCCCC1)[C@@H]2C (some centres not stated) | x | -6% | x | x | x | x
COc1ccc(C[C@@H]2C(=O)N[C@H](C)C(=O)N(C)[C@@H]3Cc4ccc(cc4)Oc4cc(ccc4O)C[C@H](C(=O)N[C@@H](C)C(=O)N[C@H](C)C(=O)N2C)N(C)C3=O)cc1 | x | x | 0%[13.5 µM] | -6% | -86%[10 µM] | x
C=C1CN(C(C(=O)OC)C(C)C)S(=O)(=O)c2ccc(F)cc21 (configuration not stated) | x | 19% | x | x | x | x
COc1cccc(-n2c(C)c3c(OC)cccc(=O)c3c2C)c1 | 6%[9.22 µM] | u | u | x | 3%[10 µM] | x
O=C(NCCC1=CCCCC1)c1ccc(Cl)c(S(=O)(=O)N2CCOCC2)c1 | -11% | 4% | 13µM* | 1% | -13% | -19
CCC(C)NC(=O)Nc1ccc(Br)cc1 (configuration not stated) | -19% | 7% | 5% | x | x | x
Cc1cc(/C=C2/NC(=O)N(c3ccccc3)C2=O)c(C)n1-c1cccnc1 | 1% | u | 4.5µM* | -18% | x | -12
O=C1NC(=S)N/C1=C/c1cccc([N+](=O)[O-])c1O | -8% | -7% | 22µM* | -27% | -4% | 61
CC(=O)O[C@]1(C(C)=O)CC[C@@H]2[C@@H]3C=C(Cl)C4=CC(=O)[C@H]5C[C@@H]5[C@]4(C)[C@H]3CC[C@]21C | x | 15%[21.7 µM] | 5%[20.9 µM] | 0% | 2%[40.3 µM] | x
NC(=O)c1cc[n+](CC2=C(C(=O)O)N3C(=O)C(NC(=O)C(c4ccccc4)S(=O)(=O)[O-])C3SC2)cc1 (configuration not stated) | x | -3% | u | 32µM* | 22% | x
CCC(C)NC(=O)CSc1nc(-c2cccs2)cc(C(F)(F)F)n1 (configuration not stated) | 13µM* | 2% | -3% | u | -13%[10 µM] | 16
CCN1C(=O)C(O)(C2COC(C)(C)CC2=O)c2ccccc21 (configuration not stated) | 15% | 2% | u | -6% | -23% | 32
CCOC(=S)SCC(=O)N1CCc2cc(OC)c(OC)cc2C1C1C(=O)CC(C)(C)CC1=O (configuration not stated) | 18% | -9% | -14% | -16% | 16%[10 µM] | u
Cc1ccc(-c2csc(=S)[nH]2)cc1 | -19% | -5% | 14µM* | x | u | x
CCOC(=O)N1CCN(C(=O)C2CCN(Cc3cccc(OCc4ccccc4)c3)CC2)CC1 | u | 2% | 14µM* | -7% | 2%[10 µM] | 54
Cc1ccc(NC(=S)Nc2cccc3cnccc23)cc1 | -14% | -16% | 13µM* | x | 1% | x
CSc1oc(-c2ccc(F)cc2)nc1S(=O)(=O)c1ccccc1 | -4% | -1% | 28µM* | u | -11%[10 µM] | -13
O=C/C=C/c1ccc(O)cc1 | x | x | 3.5µM* | -14% | x | x
COc1ccc(/C=N/O)cc1COc1ccc(NC(C)=O)cc1 | 1% | -2% | 2% | 25µM* | 26%[10 µM] | 18
SMILES | HTT aggregate | CBFb-RUNX1 inh | ALDH1A1 inh | HPGD inh | HTT cytoprotect | PNC assembly inh
O=C(NCCOC(=O)C1COc2ccccc2O1)C1COc2ccccc2O1 (configuration not stated) | 9% | 6% | -3% | -6% | -15%[10 µM] | -17
CCCCCCCCCCCCC/C=C/[C@@H](O)[C@H](COP(=O)([O-])OCC[N+](C)(C)C)NC(=O)CCCCCCCCCCCCCCCCC | x | -8% | 3% | -1% | u | x
COc1cc2c(cc1NC(=S)NC(=O)/C=C/c1ccco1)oc1ccccc12 | -7% | -2% | 0% | -12% | 10%[10 µM] | 37
CCc1ccc(OCC(=O)NCc2ccco2)c(Br)c1 | -4% | -2% | u | 35µM* | -17%[0.074 µM] | 28
c1ccc(Oc2cc(-c3ccccc3)nc(-c3ccccc3)n2)cc1 | 2% | 4% | 1% | -9% | -3%[1.9 µM] | 48
NC(=S)N1CCCc2ccccc21 | -16%[9.22 µM] | 1% | x | x | 15%[10 µM] | x
CSc1ccccc1NC(=O)CSc1nnnn1-c1ccccc1SC | -14% | 7% | 11µM* | -13% | 9% | u
O=C(O)CSCc1cccc2ccccc12 | x | x | 11%[13.5 µM] | -9% | -16%[10 µM] | x
O=C(O)/C=C/C(O)c1ccc(Cl)cc1 (configuration not stated) | x | 3% | 7% | -10% | 3.2µM* | x
O=C(Nc1ccc(Br)cc1)N1CCCCC1 | 0% | -3% | u | x | -5% | x
COC(=O)Nc1ccccc1C(=O)N1CCCCC1 | -9% | 6% | u | -19% | 8%[10 µM] | 69
C[C@]12C=CC(=O)N[C@@H]1CC[C@@H]1C2CC[C@]2(C)C(C(=O)Nc3cc(C(F)(F)F)ccc3C(F)(F)F)CC[C@@H]12 (some centres not stated) | -5% | x | x | x | -22% | x
O=C(C1=C[C@@H](C2CC2)C[C@@H](OCCCCO)O1)N1CCOCC1 | -3%[9.22 µM] | 4% | 32µM* | x | 13%[10 µM] | x
O=S(=O)(c1ccccc1)N1CN2CN(C1)CN(S(=O)(=O)c1ccccc1)C2 | x | x | -2%[13.5 µM] | -5% | 2%[10 µM] | x
COc1cccc(CNC(=O)C2CCC(CNS(=O)(=O)c3cccc4nsnc34)CC2)c1 (configuration not stated) | -11% | -1% | 20µM* | -26% | -28% | -106*
